{"source": "PubChem BioAssay (NCATS)", "note": "The list shows a part of the results. Results filed as inconclusive are left out. Values without a mark were called inactive. The call rests on the fitted dose curve; in most records, active means well fitted inhibition curve with a large enough effect; inconclusive means small, poorly fitted or top-dose-only effect, or another doubt; inactive means no such curve, though single readings can be large or run the other way.", "data": [{"target": "Luciferin 4-monooxygenase (Photinus pyralis) (UniProt P08659)", "sequence (P08659 whole entry, looked up)": "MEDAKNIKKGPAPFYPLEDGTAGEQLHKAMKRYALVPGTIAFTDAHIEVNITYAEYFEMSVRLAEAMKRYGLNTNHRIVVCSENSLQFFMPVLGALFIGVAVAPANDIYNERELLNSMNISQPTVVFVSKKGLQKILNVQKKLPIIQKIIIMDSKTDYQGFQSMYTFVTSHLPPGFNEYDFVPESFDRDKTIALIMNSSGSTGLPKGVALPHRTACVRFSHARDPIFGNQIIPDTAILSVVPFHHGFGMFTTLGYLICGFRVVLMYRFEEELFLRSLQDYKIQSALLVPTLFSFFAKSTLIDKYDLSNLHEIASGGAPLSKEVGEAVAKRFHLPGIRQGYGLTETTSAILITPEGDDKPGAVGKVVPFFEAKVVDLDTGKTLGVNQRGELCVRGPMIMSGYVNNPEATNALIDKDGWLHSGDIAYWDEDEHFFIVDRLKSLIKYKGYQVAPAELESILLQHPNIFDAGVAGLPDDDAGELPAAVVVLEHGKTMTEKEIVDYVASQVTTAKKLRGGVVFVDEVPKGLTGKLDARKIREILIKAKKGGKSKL", "assay": "Biochemical FLuc counterscreen for small molecule modulators of PMP22 gene expression (AID 1508640); further: % of control where 0% means no effect", "conditions": "purified P. pyralis FLuc, luminescence, 10 min; series mostly up to 57.5 µM; activity, negative = inhibition: at the top concentration", "from_the_text": "Assay Provider: Jim Inglese Ph.D. National Center for Advancing Translational Science, National Institutes of Health, Rockville, MD CMT is a heterogeneous group of neurological disorders that affect approximately 1 in 2,500 people. In particular, the most common form of CMT, CMT1A is genetically linked to the duplication of the PMP22 gene which leads to Schwann cell overexpression, thus manifesting itself as a typical case of dose-sensitive diseases. To identify small molecule compounds that can mediate the expression of PMP22 we developed a phenotypic assay screening strategy by utilizing genome editing techniques to construct Schwann cell lines containing novel reporter technology to monitor the transcriptional or translational regulation of PMP22. For high sensitivity we use a bioluminescent reporter system embedded in the 3' UTR of the PMP22 gene (S16(c9) Pmp22-F2sN) to identify compounds that inhibit gene expression. […] We can further discriminate the effect of all transcriptionally active molecules on PMP22 translation or stability with an assay that incorporates a short NLuc peptide (HiBiT) at the C-terminus of expressed PMP22 (S16(f8) PMP22-HiBiT) allowing alpha complementation and luminescence detection of membrane-associated PMP22 protein. These assays were screened against the NCATS Sytravon Library Collection. Miniaturization of these assays to 1536-well plate format for quantitative high throughput screening (qHTS) yielded rich data sets immediately from the qHTS assay (S16(c9) Pmp22-F2sN), when compared with data from a cell viability assay (Cell TiterGlo) to identify compounds that decreased the output signals through cellular toxicity to streamline the selection process of actives for subsequent characterization using the HiBiT assay (S16(f8) PMP22-HiBiT).\nBiochemical FLuc assay PROTOCOL TABLE (format as described by Inglese J, Shamu CE and Guy RK. 2007) SEQUENCE No. (e.g., 1, 2, 3, etc.); PARAMETER (e.g., Cells, Incubation, Reagent, etc.); VALUE and DESCRIPTION. 1. Reagent. Add 3 uL substrate per well into Greiner 1536-well white/solid bottom high base, medium binding plates. 2. Compounds. Library compounds and controls added at 23nL per well, transferred by Pin Tool. 3. Incubation. Incubate plates 15 min at ambient temperature. 4. Reagent. Add 1uL FLuc enzyme solution per well of Greiner 1536-well plates. 5. Incubation. Incubate plates at room temperature for 10 min., protect from light. 6. Detector. FLuc luminescence measured using CCD-based camera (Viewlux). NOTES (numbers refer to Sequence numbers above; values are from representative experiments) 1. Dispense freshly prepared substrate (final concentration of 10 uM D-Luciferin, 10 mM Mg-Acetate, 50 mM Tris Acetate pH 7.6, 10 uM ATP, 0.01 % Tween-20, 0.05 % BSA) into 1,536-well Greiner white/solid bottom high base, medium binding plates. Protect from light. 4. Freshly prepared enzyme solution containing 10 nM P. pyralis in 50 mM Tris Acetate was filtered through a […] prior to dispensing. 6. Luminescence Read (Fluc): Clear filter; Exposure = 10 sec, Gain = High, Speed = Slow, Binning = 2X REFERENCES: 1. Inglese J, Shamu CE and Guy RK, Reporting data from high throughput screening of small molecule libraries, Nature Chemical Biology, 2007, 3(8): 438-441. doi.org/10.1038/nchembio0807-438 2. Yasgar A, Shinn P, Jadhav A, Auld DS, Michael S, Zheng W, Austin CP, Inglese J and Simeonov A, Compound Management for Quantitative High-Throughput Screening. J. Assoc. Lab. Auto., 2008, 13: 79-89. doi: 10.1016/j.jala.2007.12.004 3. […] Chemistry & Biology, 2012, 19: 1060-1072. doi.org/10.1016/j.chembiol.2012.07.015", "units": {"activity, negative = inhibition": "%"}, "values": [{"smiles": "Cc1cc(OCC(=O)NCC2(N(C)C)CCCCC2)cc(C)c1Cl", "activity, negative = inhibition": -9.58}, {"smiles": "Cc1ccc(NC(=O)c2nc(S(=O)(=O)Cc3cccc(C)c3)ncc2Cl)cc1", "activity, negative = inhibition": -10.5}, {"smiles": "COc1ccc(-c2onc(C)c2C)cc1S(=O)(=O)NCC1CCN(Cc2cccc(F)c2)CC1", "activity, negative = inhibition": -1.38}, {"smiles": "COc1cccc(NC(=O)N(Cc2cn(C)c3ccccc23)C2CCCCCC2)c1", "activity, negative = inhibition": 0.718}, {"smiles": "CCOC(=O)c1ccc(N2C(=O)c3n[nH]c(C)c3C2c2ccc(O)c(OC)c2)cc1", "note": "(centres undefined)", "activity, negative = inhibition": 5.22}, {"smiles": "CCCn1c2ccccc2c2cnn(CC(=O)NCC3CCN(Cc4ccc(C)cc4)CC3)c(=O)c21", "activity, negative = inhibition": 11.2}, {"smiles": "Cc1sc(C2C(C#N)=C(N)N(c3cccc(Cl)c3)C3=C2C(=O)CCC3)cc1CN1CCOCC1", "note": "(centres undefined)", "activity, negative = inhibition": 1.68}, {"smiles": "CCCN1C(=O)C(O)(CC(=O)c2ccc(CC)cc2)c2cc(Br)ccc21", "note": "(centres undefined)", "activity, negative = inhibition": -8.85}, {"smiles": "CCC1CCCCN1CCCNC(=O)c1cc2c(Cl)nc3ccccc3c2s1", "note": "(centres undefined)", "activity, negative = inhibition": -2.7}, {"smiles": "CCOC(=O)c1ccc(NC(=O)CSc2nc3c([nH]c4ccccc43)c(=O)n2C)cc1", "activity, negative = inhibition": -12.3}, {"smiles": "Cc1cccc(Nc2cc(C)nc(-n3nc(C)cc3C)n2)c1", "activity, negative = inhibition": -12.2}, {"smiles": "COc1ccc(CCNC(=O)c2cc(=O)c3c(C)cc(C)cc3o2)cc1OC", "activity, negative = inhibition": -17.4}, {"smiles": "Cc1nnc(SCC(=O)NCc2ccccc2Cl)c2nn(-c3ccccc3)c(C)c12", "activity, negative = inhibition": -3.49}, {"smiles": "O=C(CCS(=O)(=O)c1ccccc1)N(Cc1cccnc1)c1nc2c(F)cccc2s1", "activity, negative = inhibition": -3.07}, {"smiles": "CCOC(=O)c1c(C)[nH]c(CCC(=O)NCCCN2CCN(c3cccc(Cl)c3)CC2)c1C", "activity, negative = inhibition": 2.39}, {"smiles": "CCc1ccc(C2CC(=O)c3c([nH]c(C(=O)OCc4ccc(C)cc4)c3C)C2)cc1", "note": "(centres undefined)", "activity, negative = inhibition": 0.949}, {"smiles": "COc1ccccc1-c1cc(C(F)(F)F)nc(S(=O)(=O)CCCC(=O)Nc2ccc(F)cc2F)n1", "activity, negative = inhibition": -2.16}, {"smiles": "O=C(c1ccc(C(F)(F)F)cc1)N1CCC(c2nc(-c3ccc(S(=O)(=O)N4CCCC4)cc3)no2)CC1", "activity, negative = inhibition": -8.99}, {"smiles": "COc1ccccc1Nc1c2c(nc3ccc(NC(=O)/C=C/c4cc(OC)c(OC)c(OC)c4)cc13)CCCC2", "activity, negative = inhibition": 14.3}, {"smiles": "CC(=O)N1CCCc2cc(S(=O)(=O)N3CCCC(C(=O)N4CCN(c5cccc(Cl)c5)CC4)C3)ccc21", "note": "(centres undefined)", "activity, negative = inhibition": -3.04}, {"smiles": "Cc1ccc(OCCSc2nc3ccc(NC(=O)COc4ccc(C)cc4)cc3s2)cc1", "activity, negative = inhibition": 2.02}, {"smiles": "O=C(NCCCN1CCN(c2cccc(Cl)c2)CC1)c1nnc(Cc2ccc(F)cc2Cl)o1", "activity, negative = inhibition": -10.3}, {"smiles": "Cc1ccc(CCNC(=O)C2CCN(c3nnc(-n4cccc4CNc4ccc(C)cc4)s3)CC2)cc1", "activity, negative = inhibition": -6.01}, {"smiles": "CCOC(=O)c1c(C)[nH]c(CCC(=O)NCCCN2CCN(c3cc(C)ccc3C)CC2)c1C", "activity, negative = inhibition": -2.52}, {"smiles": "O=C(c1ccc2c(c1)N(Cc1ccc(F)cc1)C(=O)c1ccccc1S2(=O)=O)N1CCN(c2ccccn2)CC1", "activity, negative = inhibition": 9.29}, {"smiles": "CC(C)(C)c1ccc(C(=O)NCC(c2ccco2)S(=O)(=O)c2ccc(F)cc2)cc1", "note": "(centres undefined)", "activity, negative = inhibition": -13.4}, {"smiles": "CCOCCCNC(=O)c1c(NC(=O)c2nc(SC)ncc2Cl)sc2c1CCCC2", "activity, negative = inhibition": 5.33}, {"smiles": "Cc1ccccc1CNC(=O)CSc1nnc(C)c2c(C)n(-c3ccccc3)nc12", "activity, negative = inhibition": -2.97}, {"smiles": "Cc1ccc(Cn2c(C)c3cnn(CC(=O)NCc4ccccc4)c(=O)c3c2C)cc1", "activity, negative = inhibition": -12.3}, {"smiles": "CCOC(=O)C1CCN(C(=O)CSc2c3c(nc4ccc(Cl)cc24)CCCC3)CC1", "activity, negative = inhibition": -10.6}, {"smiles": "Cc1ccc(C)n1-c1nnc(N2CCC(C(=O)NCc3ccccc3Cl)CC2)s1", "activity, negative = inhibition": 3.2}, {"smiles": "CCCS(=O)(=O)c1ncc(Cl)c(C(=O)Nc2scc(-c3ccccc3)c2C(=O)OCC)n1", "activity, negative = inhibition": -3.4}, {"smiles": "COc1cccc(NC(=O)CSC2=Nc3ccccc3C3=NC(CC(=O)NC4CCCCC4)C(=O)N23)c1", "note": "(centres undefined)", "activity, negative = inhibition": -5.76}, {"smiles": "CCC1=Nc2cc(C(=O)NCCCOC(C)C)ccc2Sc2ccc(C)cc21", "activity, negative = inhibition": 7.24}, {"smiles": "CCCn1c(=N)c(C(=O)NCc2ccccc2)cc2c(=O)n3cccc(C)c3nc21", "activity, negative = inhibition": -4.12}, {"smiles": "Cc1cc(F)ccc1NS(=O)(=O)c1ccc(-n2cccn2)cc1", "activity, negative = inhibition": 10.4}, {"smiles": "CCCCOc1ccc(CN2C(=O)C(=O)c3cc(Br)cc(C)c32)cc1OC", "activity, negative = inhibition": -19.2}, {"smiles": "CCOc1ccc(NC(=O)c2c(NC(=O)Cc3ccccc3)sc3c2CCC(C)C3)cc1", "note": "(centres undefined)", "activity, negative = inhibition": -21.9}, {"smiles": "O=S(=O)(c1ccc(Cl)cc1)c1nnn2c1nc(NC1CCCC1)c1sccc12", "activity, negative = inhibition": -5.21}]}]}
